# CBX7 AlphaScr – CBX7 inhibition, primary AlphaScreen | normalised signal (fraction of DMSO) (no concentration beside the values) | O95931 | hit rate 1.1% among 66,000 | AlphaScreen His6-CBX7 / biotin-H3K27me3 peptide binding; active compounds read low; in the data active = normalised signal below about 0.5
# Target sequence (O95931 whole entry, looked up): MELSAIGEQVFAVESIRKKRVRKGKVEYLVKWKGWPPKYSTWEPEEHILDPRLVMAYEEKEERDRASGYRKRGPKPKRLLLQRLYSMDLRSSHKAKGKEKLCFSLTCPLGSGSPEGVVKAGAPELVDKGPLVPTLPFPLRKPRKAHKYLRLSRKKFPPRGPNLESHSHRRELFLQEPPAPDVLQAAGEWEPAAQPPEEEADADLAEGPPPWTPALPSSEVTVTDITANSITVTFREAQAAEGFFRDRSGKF
# The depositor's hits bear a star; ! = a repeat was not active. This is one part of a sample in which hits are shown more often than they occur.
SMILES,CBX7 AlphaScr
Cc1nc(Nc2cccc(C(F)(F)F)c2)c2c(C)c(C)sc2n1,0.45*
Cc1ccccc1OCc1nc(C#N)c(N2CCOCC2)o1,0.86
CCN(CCCNc1nc2ccccc2c2nc(-c3ccccc3)nn12)c1cccc(C)c1,0.7
Cc1ccc(-n2ncc(C(=O)O)c2C2CCN(C(=O)OC(C)(C)C)CC2)cc1C,1
CCCCCCOc1ccc(C(=O)Nc2ccccn2)cc1,1.1
CCc1ccccc1NS(=O)(=O)c1ccc2[nH]c(=O)c(=O)[nH]c2c1,1
CCN1CCN(C(=O)C2CCN(c3nn4c(=O)cc(C)nc4s3)CC2)CC1,1
CCN(CC)c1ccc(Nc2nc(-c3c(C)nc4ncccn34)cs2)cc1,0.33*
CN(c1ccc(Cl)cc1)S(=O)(=O)c1ccc2[nH]cc(C(=O)NC3CCCCCC3)c(=O)c2c1,0.94
COc1ccc(CN2C(=O)c3cccnc3C2Nc2ccc(C)cc2)cc1 (stereo not drawn),0.5
COc1ccc(OC)c(NC(=O)CSc2nccn2-c2ccccc2)c1,0.76
O=C(NCc1ccccc1Cl)c1cc(=O)nc2sc(-c3cccs3)nn12,1.1
Cc1ccc2oc(-c3ccc(NC(=O)c4ccc(Cl)cc4)cc3)nc2c1,1
COC(=O)c1c[nH]n2c(=O)c(Cc3cc(C)ccc3C)c(C)nc12,1.3
Cc1cc(NC(=O)CSc2nnc(CNC(=O)c3c(F)cccc3Cl)o2)no1,0.029*
Cc1ccn2c(Nc3ccccc3)c(-c3cccnc3)nc2c1,0.94
c1ccc(Cc2ccc(Oc3ncnc4sc5c(c34)CCCC5)cc2)cc1,1.3
CC(C)c1ccc(CN(C(=O)COc2ccc(F)cc2)C2CCS(=O)(=O)C2)cc1 (stereo not drawn),0.87
COC(=O)c1c[nH]n2c(NC3CCC(C)CC3)c(-c3ccc(C)cc3)nc12 (stereo not drawn),0.23*
CC(=O)Nc1ccc(Nc2nc(-c3sc(C)nc3C)cs2)cc1,0.86
Clc1ccc(-c2nc3ncccn3c2Nc2ccc3c(c2)OCCO3)cc1,0.85
CC1CCCC(NC(=O)C2c3ccccc3C(=O)N2Cc2ccccc2Cl)C1C (stereo not drawn),1.1
Oc1ccc(-c2nc(-c3ccccc3)c(-c3ccccc3)[nH]2)cc1,0.42*!
COc1ccc(CN(C)CCc2ccccn2)cc1OCc1ccccc1,0.72
Cc1ccc(-c2nc(Nc3cccc(Cl)c3C)c3ccccc3n2)cc1,1.1
SMILES,CBX7 AlphaScr
O=C(NCc1ccccc1)c1ccc2c(c1)N(Cc1c(F)cccc1Cl)C(=O)CS2,1
COc1ccc(NC(=O)[C@H](Cc2ccccc2)N2Cc3ccccc3C2=O)cc1OC,0.42*
CC(C)c1ccc(CNc2ccc3c(c2)ncn3C)cc1,0.83
O=C(CN1C(=O)COc2ccc(Cl)cc21)NCc1ccc(F)cc1,0.42*
CC1=C(C(=O)Nc2ccc(C)cn2)C(c2cccnc2)C2=C(CCCC2=O)N1 (stereo not drawn),1.1
COc1cccc(-c2nc(-c3cccc(C)c3)no2)c1OC,1.2
CCCC1CCC(c2ccc(-c3noc(-c4ccc(O)c(F)c4)n3)cc2)CC1 (stereo not drawn),0.49*
COC(=O)c1c[nH]n2c(NC3CCCCC3)c(-c3cccs3)nc12,0.52
COc1ccc(OC)c(NC(=O)CNC(=O)c2cn(-c3ccccc3OC)c(=O)c3ccccc23)c1,1
COc1cc(Nc2nc(-c3ccc(-c4ccccc4)cc3)cs2)c(OC)cc1Cl,0.54
COc1ccc(-c2nc(-c3ccccc3F)[nH]c2-c2ccc(OC)cc2)cc1,0.47*
COc1cc(OC)cc(C(=O)NCCc2cc3cc(C)c(C)cc3[nH]c2=O)c1,1
COc1ccc(S(=O)(=O)N2CCCCC2c2cccnc2)cc1 (stereo not drawn),0.96
COc1ccccc1CNC(=O)c1cc(Nc2ccc(C)cc2C)nc2ccccc12,1.1
COc1ccc(Nc2cc(C(=O)NCCN(Cc3ccccc3)C(C)C)c3ccccc3n2)cc1OC,0.54
CC1CCN(S(=O)(=O)c2ccc3ncn(CC(=O)Nc4ccc(F)c(Cl)c4)c(=O)c3c2)CC1,1.1
Cc1cc(C)n2c(Nc3ccccc3C)c(-c3ccccn3)nc2n1,1.1
CCOc1ccccc1NC(=O)CSc1nccn1-c1cccc(Cl)c1,0.29*
COc1ccccc1Nc1cc(C)nc2c(OC)cccc12,0.77
COc1cc(-c2nc(-c3ccc(C)c(C)c3)c(-c3ccccc3)[nH]2)cc2c1OCO2,0.7
Cc1nc2cc(-c3cccc(F)c3)nn2c(C)c1CCC(=O)NCCCc1ccccc1,0.94
O=C(NC(c1ccccc1)c1c(O)ccc2ccccc12)C(F)(F)F (stereo not drawn),1
CC1(C)CC(=O)c2sc(NC(=O)c3cccc(F)c3)nc2C1,1
CC1CN(S(=O)(=O)c2ccc(C(=O)Nc3nc(-c4ccccn4)cs3)cc2)CC(C)O1 (stereo not drawn),0.31*
Brc1ccc(-c2nc(-c3ccccc3)c(-c3ccc(Sc4ccccc4)cc3)[nH]2)cc1,0.86

# Source: PubChem BioAssay
